Rows were chosen to be rich in hits. Some 11% of all compounds tested hit in one or more screens of this group.
FLuc inh – Firefly luciferase inhibition profiling of diverse chemical library using quantitative high-throughput screening. Luciferin 4-monooxygenase (Photinus pyralis), P08659. purified P. pyralis luciferase, luminescence, biochemical. Potency, µM (titrated, usually from 115 µM), usual class: inhibitors. 76,000 tested, 2.5% active. AID 1347043, 2019; also: nearly all actives have a fitted effect of over 65% in size
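Biochemical qHTS: compound (6-point titration) added to 10uM D-luciferin plus 10uM ATP in Tris acetate pH 7.5 buffer with Mg, Tween-20 and BSA, then purified enzyme at 10nM; light output imaged.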
3T3 cytotox – Cytotoxic Profiling in NIH 3T3 Cell Line of Diverse Libraries Using Quantitative High-Throughput Screening | 94,000 tested, 4.3% active | Potency, µM (titrated, usually from 96.7 µM), most hits filed as inhibitors | AID 1345082, 2018 | NIH 3T3 viability, CellTiter-Glo ATP luminescence, 48-72 h; also: nearly all actives have a fitted effect of over 55% in size
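Cytotoxicity is measured as loss of cellular ATP: NIH 3T3 cells (400/well) are exposed to compound for 48 or 72 hr at 37 °C, then CellTiter-Glo luminescence is imaged after 10 min at room temperature.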
HEK293 tox – Cytotoxic Profiling in HEK 293 Cell Line of Diverse Libraries Using Quantitative High-Throughput Screening; HEK 293 viability, ATP luminescence (CellTiter-Glo), 48-72 h; Potency, µM (series often up to 115 µM), hits mostly inhibitors; 94,000 tested, 6.6% active; also: nearly all actives have a fitted effect of over 60% in size
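Pintool-delivered compounds were incubated with HEK 293 cells (250 cells/well) at 37 degree Celsius for 48 or 72 hr. ATP-dependent luminescence (CellTiter-Glo) then reported remaining viable cells.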
NPR1 antag – Natriuretic polypeptide receptor (hNpr1) antagonism - Primary qHTS | HEK293 hNpr1 GloSensor cGMP, ANP-stimulated luminescence | 76,000 tested, 1.6% active | Potency, µM (titrated, usually from 46.3 µM), hits mostly inhibitors; calls by dose curve; also: nearly all actives have a fitted effect of over 60% in size
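Compound pre-incubated 30 min at room temperature on GloSensor-loaded HEK293 cells stably carrying hNpr1 and the pGS-40F cGMP biosensor. Stimulation uses hNppA at 0.1 nM final; luminescence is taken at baseline and 20 min post-agonist.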
A number is an active result; n = inactive; u = inconclusive; x = no result shown. Unless noted, calls follow the shape of the dose curve; as a rule, active = well fitted curve in the direction sought with a large enough effect; inconclusive = small, poorly fitted or top-dose-only effect, or another doubt; inactive = no such curve, though single readings can be large; an effect the other way counts as inactive or inconclusive.

SMILES	FLuc inh	3T3 cytotox	HEK293 tox	NPR1 antag
CN1Cc2ccc(NCc3ccccc3)nc2C(C)(C(=O)Nc2ccccc2)C1 (centres undefined)	n	44.7µM	63.1µM	n
Cc1ccc(C)c(C(=O)Nc2ccc3c(N4CCCC4)ncnc3c2)c1	n	u	u	n
CS(=O)(=O)N1CC2(CCN(CC3CCCCC3)CC2)Cc2ccccc21	x	n	u	x
COc1ccc2[nH]c3c(c2c1)CCNC31CCN(C(=O)Cc2cccnc2)CC1	n	n	n	n
CC(=O)c1ccc(NC(=O)Cn2c(-c3ccc(Cl)cc3)nc(C)cc2=O)cc1	n	u	44.7µM	n
O=Cc1ccccc1-c1cnc2ccccc2c1	x	79.4µM	n	x
N#Cc1ccc(CN2CCC(c3nc4ccncc4[nH]3)C2)cc1 (centres undefined)	n	u	u	n
N#Cc1cccnc1N1CCCC(CO)(CCCc2ccccc2)C1 (centres undefined)	n	u	u	n
O=C(Cc1c[nH]c2ncc(-c3cccnc3)cc12)NCCc1ccccn1	n	100µM	n	n
Cc1cn2nc(C(=O)N3CCC(NC(=O)c4sccc4C)CC3)cc2c(=O)[nH]1	n	n	n	n
Fc1ccccc1CN1CCOC[C@H]1c1ncc(-c2cccc(Cl)c2)[nH]1	n	79.4µM	79.4µM	n
Cc1ccc(C2NC(=O)N(CC(=O)NC(C)CCc3ccccc3)C3=C2C(=O)OC3)cc1 (centres undefined)	n	n	u	n
CN(C)C(=O)c1ccc2cc[nH]c2n1	x	n	n	x
O=S(=O)(c1ccccc1)N1CC(n2cnnc2-c2ccccc2)C1	x	n	n	x
O=C(NCc1cccc(C(F)(F)F)c1)c1ccc2nnc(Cc3ccc(Cl)cc3)n2c1	x	22µM	32µM	x
CCN1CCN(C(=O)C2CCc3nnc(C4CCN(C(C)=O)CC4)n32)CC1 (centres undefined)	x	n	n	x
CC(C)c1nc2c(c(-c3ccc(O)cc3)n1)CN(CC1CCCCC1)CC2	n	n	n	n
CN1CCOc2c(C(=O)NCCc3cnc[nH]3)cc(-c3ccccc3F)cc21	n	u	89µM	n
Cc1ccc(C2=NC3(CCN(C(=O)COc4ccc(F)cc4)CC3)ON2)cc1	n	n	n	n
Cc1cccc(C(=O)N2CCCCCC2c2nnc(-c3ccccc3)o2)c1 (centres undefined)	n	u	u	n
CC(C)CCN1CC2(CCCN(C(=O)c3cc(C(F)(F)F)[nH]n3)C2)CCC1=O (centres undefined)	n	44.7µM	n	n
CN1C[C@@H](NC(=O)Nc2ccccc2)C[C@H]1c1nc(-c2ccc(Cl)cc2)no1	35µM	u	u	u
CN(Cc1cccc(C(F)(F)F)c1)C(=O)c1cccc(C(F)(F)F)c1	n	u	u	n
C[S+](=O)([O-])c1cccc(NC(=O)Cc2c[nH]c3ncc(-c4cccnc4)cc23)c1	n	35µM	u	n
CN(Cc1ccccc1)C(=O)C[C@@H]1CCNC[C@@H]1Cc1cc(-c2ccccc2)on1	n	10µM	25µM	n
SMILES	FLuc inh	3T3 cytotox	HEK293 tox	NPR1 antag
CC1Oc2ccc(NC(=O)c3ccc4c(c3)OCO4)cc2CN(Cc2ccccc2)C1=O (centres undefined)	n	u	20µM	u
Cc1nc(-c2c3n(c(=O)n(Cc4ccc(Cl)cc4)c2=O)CCCC3)no1	n	n	n	n
O=C(NC1CC1)[C@@H]1CCCN1c1nccc(Nc2ccccc2Cl)n1	x	n	u	x
Cc1ccc(C(=O)N2CCC(Cc3nc(C(C)C)no3)CC2)cc1C	n	44.7µM	u	u
CC(C)CN1C(=O)CCc2cc(NC(=O)c3ccc(N(C)C)cc3)ccc21	u	u	28µM	n
Cn1cc(-c2cnc3[nH]cc(CC(=O)NCc4ccc5c(c4)OCO5)c3c2)cn1	n	u	u	n
CC(C)(C)c1ccc(-c2cc(C[C@H]3CNCC[C@H]3CC(=O)NCc3ccc(F)cc3)no2)cc1	n	25µM	28µM	n
CCOc1cc(C(=O)N2CCC(Cc3nc(-c4cnccn4)no3)CC2)cc(OCC)c1OCC	n	u	n	n
COc1ccc(CN2C(=O)CO[C@H]3CN(C(=O)NCc4ccccc4)C[C@H]32)cc1	n	n	n	n
CCOc1ccc(CC(=O)N2[C@@H]3CC[C@H]2CC(NC(=O)c2ccc(F)cc2)C3)cc1 (some centres undefined)	n	n	n	n
Cc1cccc(CNC(=O)Cc2ccc(N(Cc3ccccc3)C(=O)c3ccco3)cc2)c1	n	45µM	u	n
CN1CCN([C@@H]2[C@H](O)[C@H](CO)O[C@@H]2CN(Cc2ccc(Cl)cc2)Cc2cccc(Cl)c2)CC1	n	28µM	u	u
O=C(NC1CCN(CCn2nc3n(c2=O)CCCC3)C1)c1ccccc1 (centres undefined)	x	n	n	x
Cc1cccc(-c2cccc(CN3CCCC(C(=O)NCCCc4ccccc4)C3)c2)c1 (centres undefined)	x	40µM	45µM	x
Cc1ncoc1C(=O)NCc1cc(Cl)cc2c(C)c(-c3ccccc3)[nH]c12	u	u	u	2.8µM
CSc1ccc(-c2cccc(CN3CCC(NC(=O)c4ccccc4Cl)CC3)c2)cc1	x	u	40µM	x
CC(C)(C)CC(=O)N1CCN2C(=O)c3cc(-c4ccccc4)ccc3NC(=O)[C@H]2C1	n	u	100µM	n
Cc1ccc2oc([C@H]3CCN(Cc4ccc(N(C)C)cc4)C3)nc2c1	44.7µM	u	u	n
Cn1ncc2c(C(=O)NCCc3ccc(F)cc3)cc(-c3ccc(Cl)cc3)nc21	x	n	u	x
C=CCN(C)C(=O)C[C@@H]1c2nc(NC(=O)c3cccs3)sc2C[C@@H]2[C@](C)(CO)[C@H](O)CC[C@]21C	n	n	u	n
C=CCOc1c(OC)ccc2c1CN(CCOC)C(=O)CCN2CC(O)Cc1ccccc1 (centres undefined)	x	n	u	x
CNc1cc(C2CC(NC(=O)COc3ccc(Cl)cc3C)C2)nc(N)n1 (centres undefined)	n	39.8µM	17.8µM	n
O=C(c1cc(-c2ccccc2)n[nH]1)N1CCc2c(nc(-c3ccccc3)[nH]c2=O)C1	u	u	u	n
Cc1oc(C2CCN(C(=O)CCc3cc(Cl)no3)CC2)nc1C(=O)N1CCOCC1	x	n	n	x
CCOc1cc(=O)n2c(c1C(=O)Nc1ccc(OC)cc1OC)CCCC2	n	u	u	n
O=C(Nc1ccc(-c2nnc3n2CCCC3)cc1)c1ccc2ccccc2n1	n	u	n	n
COc1ccc(-c2nccn3cc(C(=O)NCc4nc5ccccc5n4C)nc23)cc1	n	u	28.2µM	u
COc1ccc(Nc2cc3c(cn2)NCCN(Cc2ccccc2)C3)cc1	n	u	79µM	u
O=C(Cc1cccc(F)c1)NC1CCN(c2ccc(F)cc2)C1=O (centres undefined)	n	n	n	n
Cc1ccc(-c2nc(C(=O)NCc3ccccc3F)no2)cc1	22.4µM	n	n	n

Source: PubChem (National Center for Advancing Translational Sciences (NCATS))
